In the library only some 2.7% were active in any assay of this set; here they are far more common.
KDM5B inh – inhibitors of human KDM5B histone demethylase. Potency, µM (doses to about 57.7 µM), hits mostly inhibitors. 220,000 compounds, 2.6% hits. Q9UGL1. AID 1347165. KDM5B demethylase, FDH-coupled NADH fluorescence (FDH is formaldehyde dehydrogenase); also: potency is read from the fitted curve at half-maximal effect; 0% is about no effect; nearly all actives have a fitted effect of over 70% in size
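Here, H3K4me3 peptide (12.5 µM in substrate mix) is demethylated by KDM5BΔAP, 200 nM final, after 10 min compound exposure. Formaldehyde product is coupled through FDH (0.25 U/mL in mix) to NADH fluorescence; 30-min ΔRFU feeds dose-response curves.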
IP6K1 inh – IP6K1 kinase inhibition; IP6K1 kinase, ADP-Glo luminescence, 2 h; hits give low values; 140,000 compounds, 0.81% hits; Q92551; activity change, % (series mostly up to about 58 µM); in the data active = activity change below about -25%; also: % is scaled to controls: 0 for no effect and ±100 for the full control effect
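ADP-Glo luminescence measures ADP made by human IP6K1 during a 2 h RT reaction with ATP/IP6 (mix at 1.3 mM/130 uM); top library doses 57.5 and 19.1 uM final.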
IP6K1 conf – human IP6K1 inhibition, confirmatory. shares compounds with IP6K1 inh. recombinant IP6K1 kinase, ADP-Glo luminescence, 2 h. Potency, µM (highest dose often 49 µM), without a hit: top-dose activity change, negative = inhibition, hits mostly inhibitors. 1,200 compounds, 13% hits. AID 1645852; also: potency is read from the fitted curve at half-maximal effect; % is scaled to controls: 0 for no effect and ±100 for the full control effect; nearly all actives have a fitted effect of over 65% in size
Starred values were filed as active, the others as inactive; i = inactive; ? = inconclusive; . = no result given; ! = not confirmed by another sample; [ ] = another dose, or the depositor's remark. Unless noted, calls follow the shape of the dose curve; as a rule, active = well fitted inhibition curve with a large enough effect; inconclusive = small, poorly fitted or top-dose-only effect; inactive = no such curve, though single readings can be large or run the other way.

SMILES	KDM5B inh	IP6K1 inh	IP6K1 conf
COc1cccc(-c2cn3c(n2)N(C(=O)c2cccs2)CCC3)c1	?	-4	.
Cc1noc(C)c1S(=O)(=O)N1CCC2(CC1)CC(Cc1ccccc1)CCO2 (stereo unspecified)	.	9	.
Fc1cc(-c2cccc3ncc(-c4cnn(C5CCNCC5)c4)nc23)cc(F)c1CN1CCOCC1	.	12	-4%
COc1cc(F)cc(-c2ncc3c(n2)OCCN(Cc2ccc(F)cc2F)C3=O)c1	?	-10	.
CCOc1ccc(C2Cn3nnc(-c4nc(-c5ccsc5)no4)c3CO2)cc1 (stereo unspecified)	25µM*	-27*	-14%
Cc1c(Cl)cccc1NC(=O)CSc1nc(=O)[nH]c2c1CCCC2	i	-27*	-16%
O=C(/C=C/c1cc(Cl)cc(Cl)c1O)c1ccccc1	i	.	.
Cc1ccc(NC(=O)C2CCCCC2)c(C)c1	i	.	.
O=C(/C=C/c1ccc(-c2c(Cl)cccc2Cl)o1)c1ccccc1	i	.	.
COc1ccc2c(c1)C(CN1CCN(c3ccc4oc(C(=O)O)cc4c3Cl)CC1)=CC(C)(C)CO2	.	-74*	-12%
CC(=O)Nc1cccc(-c2nnc(SCC(=O)c3cc([N+](=O)[O-])ccc3Cl)o2)c1	?	-31*	?
CCS(=O)(=O)N1CC(CC#N)(n2cc(-c3ncnc4[nH]ccc34)cn2)C1	.	-4	-2%
Fc1ccccc1CNCc1ccc(-c2ccnc3[nH]ccc23)cc1	.	-42*	?
O=C(NCCc1ccccn1)c1ccnc(-c2nnc3ccc(Nc4ccccc4)nn23)c1	?	-37*	?
COc1ccc(-c2ccnc(N[C@H]3CO[C@H]4[C@@H]3OC[C@H]4OC(=O)Nc3cccc(C(C)=O)c3)n2)cc1	i	-2	.
Cc1cccc(-c2noc(-c3cccc(Br)c3)n2)c1	i	.	.
CCC(C(=O)NCc1nnc2cc(-c3nc(C4CC4)no3)ccn12)c1ccccc1 (stereo unspecified)	i	11	.
O=c1cc(-c2ccc(O)cc2)oc2cc(O)cc(O)c12	.	.	1.5µM*
O=c1[nH]c(N2CCOCC2)nc2c1CCN(Cc1cc(F)c(F)c(F)c1)CC2	i	0	.
CCCn1nccc1C(=O)NCc1cccnc1-n1cnc2ccccc21	i	-12	.
O=C(Nc1cnc(N2CCN(c3ccccc3)CC2)c(C(=O)O)c1)c1cccs1	?	-28*	?
COc1ccc(C(=O)NC2CCCc3c2[nH]c2ccccc32)cc1OC (stereo unspecified)	?	7	.
Cc1ccc(C)c(N2CCN(c3ccc(NC(=O)c4cccs4)cc3C(=O)O)CC2)c1	?	-33*	?
COc1ccc2c(c1)CCN=C2C[C@H]1CN(C(=O)c2ccc(F)cc2)CC[C@H]1CC(=O)O	?	-4	.
Cc1ccc(C)c(N2CCN(c3ncnc4c3nc3n4CCCC3)CC2)c1	i	-30*	-3%
SMILES	KDM5B inh	IP6K1 inh	IP6K1 conf
N#Cc1cnc(N2CC3CCC(C2)N3CC(F)(F)F)s1	i	-3	.
CCc1nnc(NC(=O)c2nc(S(C)(=O)=O)ncc2Cl)s1	?	-35*	-10%
O=c1c2nc(NCc3cccs3)ccc2ncn1Cc1ccccc1	40µM*	12	.
CC(C(=O)NCC1CCCCC1)n1cnc2c1c(=O)n(C)c(=O)n2C (stereo unspecified)	i	.	.
CC1(COc2ccccc2)COc2ccc(C(=O)NCc3ccncc3)cc2N1 (stereo unspecified)	?	13	.
COc1ncccc1-c1nc2cc(C(=O)Nc3cccc(Cl)c3)ccc2o1	.	18	.
CC(C)Nc1ccc2nnc(-c3ccc(F)cn3)n2n1	?	-26*	3%[92.2 µM]
O=C(NCc1cccnc1)c1nc(-c2cc(Cl)cc(Cl)c2)c2ccccn12	i	-8	.
O=C(Oc1ccccc1F)c1nc(SCc2ccc(F)cc2)ncc1Cl	i	-38*	-1%
CC1(COc2cccnc2)COc2ccc(C(=O)N3CCOCC3)cc2N1 (stereo unspecified)	i	-1	.
CCOC(=O)NNC(=O)c1ccc(CC)cc1	i	.	.
CCOc1ccc(C(=O)NCc2sccc2C)cc1	i	.	.
O=C(c1n[nH]c2c1CCCCCC2)N1CCc2nc3cc(-c4ccccc4)[nH]n3c(=O)c2C1	?	7	.
Cc1ccccc1CNC(=O)c1cc2c(C)nn(C)c2s1	i	.	.
CCCCN1C=C(OC(=O)c2ccccc2OC)c2ccccc2S1(=O)=O	i	.	.
Cc1cccc(Cn2c(SCCCO)nc3c2c(=O)n(C)c(=O)n3C)c1	i	.	.
COc1ccc(NC(=O)Cn2c(N(C)Cc3ccccc3)nc(C)cc2=O)cc1OC	i	5	.
Cc1nccn1CC(=O)N1CCCn2cc(-c3cccc(C#N)c3)nc21	?	3	.
Cn1c(SCC(=O)NCc2ccc3c(c2)OCO3)nnc1-c1ccco1	i	.	.
Cc1cc(C(=O)NC(C2CC2)C2CC2)c2c(Br)cccc2n1	i	.	.
Cc1ccc([C@H]2Nc3ccc(S(=O)(=O)Nc4cccc(Cl)c4C)cc3[C@H]3C=CC[C@H]32)cc1	?	-27*	-5%
COc1ccccc1-c1ccc(C(=O)N2CCCC[C@H](N(C)C)C2)cc1	?	-31*	21%
Cc1nc(C)n(CCNS(=O)(=O)c2ccccc2)n1	i	.	.
COc1ccccc1-c1ccc2ncn(C3CC3)c(=O)c2n1	?	-2	.
COc1ccc(C(=O)N2CCC(Cc3nc(C(C)C)no3)CC2)cc1OC	i	-5	.
SMILES	KDM5B inh	IP6K1 inh	IP6K1 conf
COc1ccccc1-n1cc(-c2nc(C3CCOC3)no2)cn1 (stereo unspecified)	28µM*	28	.
CCCOc1cc(S(=O)(=O)N2CCCC2)c(C)cc1C	i	.	.
CNC(=O)c1cccnc1N1CCOC(c2ccc3cc(OC)ccc3c2)C1 (stereo unspecified)	i	-1	.
Cc1c(CN(C)CC2(O)CCCN(Cc3ccc(C(C)C)cc3)C2=O)cnn1C (stereo unspecified)	i	-37*	-6%
CCc1ccc(C(=O)Nc2cc(CN3CCN(C)CC3)cc(C(F)(F)F)c2)cc1C#Cc1cnc2ccnn2c1	.	-39*	?
COc1ccccc1-c1cc(C(=O)N2CCN(C)CC2)nn2cnnc12	.	-1	.
COc1cc(CN2CCN(c3ncc(F)cn3)CC2)cc(Cl)c1OC	?	8	.
Cc1ccc(CNC(=O)c2nc(SCc3ccc(C)cc3)ncc2Cl)cc1	i	-7	.
Cc1nn(C)c(C)c1-c1ccnc(NCC2COc3ccccc3O2)n1 (stereo unspecified)	?	6	.
CCc1ccccc1NC(=O)CN1C(=O)CCSc2ccc(S(=O)(=O)N3CCCC3)cc21	i	-31*	-16%
O=C(NCc1cccs1)c1ccc2nnc(Cc3ccco3)n2c1	.	-32*!	?
COc1ccc(OC)c(C(O)Cn2ccn3nc(-c4cccs4)cc3c2=O)c1 (stereo unspecified)	i	0	.
O=C(O)c1ccc(-c2ncc3cnc(C4=CCOCC4)cn23)cc1	?	-20	.
CSc1ccc(C(C)NC(=O)c2ccc(F)cc2)cc1 (stereo unspecified)	i	.	.
